From PubChem BioAssay
TGFb inhibitor – TGF-b pathway inhibition. hit rate 1.2% among 410,000. Potency, µM (top dose mostly 46.1 µM), for inactives: top-dose activity, negative = inhibition, hits mostly inhibitors. HepG2 CAGA-GFP TGF-b/SMAD3 reporter, GFP fluorescence, 18 h; TGF-beta stimulated, 500 pg/mL final; further: potency means the concentration at half of the fitted maximal effect; on the % scale 0 is the no-effect control and ±100 the full control effect; nearly all actives have a fitted effect of over 65% in size
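Per well, imaged GFP fluorescence of HEPG2 CAGA-GFP cells gives the signal; cells get compound, then TGF-beta (500 pg/mL final), 18 h at 37 degrees C; %Activity versus -TGF-beta and +DMSO controls.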
S2 tox – cell viability loss in ATXN counter-screen; Potency, µM (doses to about 56.7 µM), actives largely listed as cytotoxic; S2 cells (HEK-293 line with an ATXN2-luciferase reporter) viability, CellTiter-Fluor protease fluorescence, 24 h; hit rate 0.49% among 400,000; AID 651635; further: potency means the concentration at half of the fitted maximal effect; nearly all actives have a fitted effect of over 40% in size
ATXN2 expr inh – ATXN2 expression inhibition; HEK-293 ATXN2-luciferase reporter, luminescence, 24 h; Potency, µM (doses to about 57 µM), inactives show top-dose activity change, negative = inhibition, usual class: inhibitors; hit rate 0.72% among 360,000; AID 1745845; further: potency means the concentration at half of the fitted maximal effect; on the % scale 0 is the no-effect control and ±100 the full control effect; nearly all actives have a fitted effect of over 55% in size
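ATXN2-luciferase reporter cells (luciferase flanked by upstream and downstream ATXN2 gene portions) were treated 24 h at 37 °C with compounds at up to 57 uM. SteadyGlo luminescence gave expression; GF-AFC fluorescence gave viability.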
DRD3 agonist – D3 dopamine receptor (human) agonism. hit rate 0.58% among 410,000. P35462. D3R DiscoveRx beta-arrestin cells, luminescence, 90 min. max activation, %; in the data active means max activation above about 30%; further: 0% is about no effect
Target sequence (P35462 whole entry, looked up): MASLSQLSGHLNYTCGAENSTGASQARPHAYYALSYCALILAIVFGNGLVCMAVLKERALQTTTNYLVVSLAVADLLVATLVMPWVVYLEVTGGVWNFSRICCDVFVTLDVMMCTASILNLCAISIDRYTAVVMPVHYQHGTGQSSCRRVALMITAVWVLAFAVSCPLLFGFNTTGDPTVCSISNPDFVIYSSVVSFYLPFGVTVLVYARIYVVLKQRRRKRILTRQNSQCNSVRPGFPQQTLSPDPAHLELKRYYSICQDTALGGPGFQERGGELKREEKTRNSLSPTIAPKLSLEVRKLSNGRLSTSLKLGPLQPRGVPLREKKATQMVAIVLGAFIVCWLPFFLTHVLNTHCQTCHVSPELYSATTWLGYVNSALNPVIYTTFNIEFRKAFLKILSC
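Cells at 1500/well, incubated overnight, then treated with pinned compounds (dopamine as control) for 90 min at 37 degrees C. DiscoveRx reagent added for 30 - 60 minutes at room temperature; luminescence read.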
DRD3 antagonist – D3 dopamine receptor (human) antagonism; D3R cells, DiscoveRx beta-arrestin luminescence, antagonist mode; stronger effect = lower value; max response, negative = inhibition, %; hit rate 2.5% among 360,000; P35462; in the data active means max response below about -50%; inconclusive means no clear call, values can overlap the other calls; further: on the % scale 0 is the no-effect control and ±100 the full control effect
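Cells expressing the human receptor were seeded at 1500 cells/well, incubated overnight at 37 degrees C in 5% CO2, then exposed to library compounds with dopamine controls for 90 minutes at 37 degrees C before luminescent detection.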
HepG2 tox – counter-screen for TGF-b inhibitors: cytotoxicity in HepG2 cells; HepG2 CAGA-GFP viability, ATP luminescence, 18 h; Potency, µM (series often up to 46.1 µM), for inactives: at the top dose activity change, negative = cytotoxicity, most hits filed as cytotoxic; hit rate 0.76% among 410,000; further: potency means the concentration at half of the fitted maximal effect
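HepG2 CAGA-GFP cells (1000/well, DMEM with 1% FBS) received compound, then TGF-beta at 500 pg/mL final, and were incubated 18 hours at 37 degrees C. Viability was read by CellTiter-Glo luminescence. Media-only wells were set as complete cell-killing and DMSO as no toxicity.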
Numbers without * were called inactive; i = inactive; u = inconclusive; x = no result given; [ ] = another dose, or the depositor's remark. The list is not random: actives were taken first. Their share in the collection is about 4.8%. Unless noted, the call rests on the fitted dose curve; in most records, active means well fitted curve in the direction sought with a large enough effect; inconclusive means small, poorly fitted or top-dose-only effect, or another doubt; inactive means no such curve, though single readings can be large; an effect the other way counts as inactive or inconclusive.

SMILES | TGFb inhibitor | S2 tox | ATXN2 expr inh | DRD3 agonist | DRD3 antagonist | HepG2 tox
O=C(NCCCN1CCN(c2ccc(F)cc2)CC1)Nc1ccccc1Cl | -28% | i | -19% | -19 | x | -38%
CC1CCN(S(=O)(=O)c2ccc3c(ccc(=O)n3CC(=O)NCc3ccccc3)c2)CC1 | u | i | 9% | -18 | x | -20%
Cc1cccc(-c2nnc(SCCC(=O)O)o2)c1 | -5% | i | 1.4µM* | 1 | x | -6%
O=C1Nc2cc(C(=O)NCCCN3CCCC3)ccc2S/C1=C\c1ccccc1 | u | u | x | 0 | -18 | 16µM*
COc1ccc(/C=N/Nc2ncc(-c3ccccc3)cn2)c(OC)c1 | u | i | u | -6 | -16 | -44%
CCc1ccc(-n2c(=O)c3sc4ccccc4c3n(CC(=O)N(CC)Cc3ccccc3)c2=O)cc1 | -3% | u | 9% | 4 | x | 2%
C=C(C)C(C)(C#CCN1CCCC1)OC(C)=O (stereo not given) | -2% | i | -10% | -5 | -72* | -3%
CCNc1ccc(Br)cc(C(=O)/C=C/c2c(Cl)cccc2Cl)c1=O | 35% | u | u | -4 | -66* | -50%
COc1ccc(C(=O)NC(=S)NNC(=O)Cc2cccs2)cc1 | 0% | i | u | 1 | -67* | 4%
C=C(C)COc1ccc(-c2ncncc2-c2ccc(Br)cc2)c(O)c1 | u | x | -13% | 8 | 5 | -22%
COc1ccc(C(=O)NNC(=S)NC(=O)c2ccco2)cc1 | -2% | i | u | 2 | -58* | -16%
CC1=CC(=C(C#N)c2nc3ccccc3s2)C=C(C)N1Cc1ccco1 | -13% | i | 7% | -18 | -56* | 1%
CCOC(=O)[C@]12Cc3c(cc(OC)c(OC)c3OC)[C@H]1N(Cc1ccccc1)C(=O)c1cc(OC)ccc12 | x | 11µM* | 20µM* | -3 | 2 | x
CNC(=O)c1nnsc1S(=O)c1ccc(Cl)cc1 (stereo not given) | u | u | 35%[11.3 µM] | -22 | -55* | -116%
CCc1c(CN2CCN(c3cccc(C)c3C)CC2)csc1C | -24% | x | x | -31 | x | -37%
Cc1ccc(-c2noc(-c3ccccc3NC(=O)C3CC(=O)N(c4ccc(C)cc4)C3)n2)cc1 (stereo not given) | 6% | i | 20% | -10 | x | 16%
CC1CCN(C(=O)COC(=O)c2n[nH]c3ccccc23)CC1 | 7% | i | 38% | -12 | -54* | 13%
Cc1cc2c(n1-c1ccc(C(N)=O)cc1)CC(C)(C)CC2=O | -8% | i | 1% | 5 | 11 | -2%
OC(COc1ccccc1CNCc1cccnc1)CN1CCc2ccccc2C1 (stereo not given) | -18% | u | x | -22 | -5 | -43%
O=C(NCc1ccccc1C(F)(F)F)c1cccc2c1C(=O)c1ccc(N3CCOCC3)cc1S2(=O)=O | -5% | i | -34% | 38* | 73 | -20%
Cc1cc(Cl)c(S(=O)(=O)N/N=C/c2ccc3c(c2)OCO3)c(Cl)c1 | -12% | i | 19% | -15 | u | -10%
Cc1ccc(S(=O)(=O)N(CC(O)CN2CCCCC2)c2ccccc2)cc1 (stereo not given) | 7% | i | 4% | -7 | u | -30%
O=C(CSc1nc2ccccc2s1)N/N=C/c1cc([N+](=O)[O-])ccc1O | -4% | i | -16% | -8 | -61* | -26%
CC(C)(C)c1ccc(C(=O)NCC(c2cccs2)S(=O)(=O)c2cccs2)cc1 (stereo not given) | -7% | u | -38% | 3 | x | -16%
Cc1ccccc1Cn1cc(NC(=O)c2noc3c2CC(C(C)(C)C)CC3)cn1 (stereo not given) | -26% | i | -26% | -3 | -21 | -33%
